High-throughput results from PubChem BioAssay.
This is a sample that favours compounds with a hit; in the whole collection about 1.4% have one here.
BCLXL inh: inhibitors of human Bcl-xL, primary screen, biochemical, fluorescence polarization, HTS; Bcl-2-like protein 1 (Homo sapiens), Q07817; GST-Bcl-xL / FITC-Bim BH3 peptide fluorescence polarization; inhibition, % at 10.9 µM; 320,000 tested, 0.7% active;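 active means inhibition above the mean of all tested compounds plus 3 SD, cutoff set per campaign, cut at about 30% in these data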;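 further: 0% = DMSO wells and 100% = unlabeled Bim-BH3 peptide competitor; inhibitors lower millipolarization by displacing the labeled peptide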
Target sequence (Q07817 whole entry, looked up): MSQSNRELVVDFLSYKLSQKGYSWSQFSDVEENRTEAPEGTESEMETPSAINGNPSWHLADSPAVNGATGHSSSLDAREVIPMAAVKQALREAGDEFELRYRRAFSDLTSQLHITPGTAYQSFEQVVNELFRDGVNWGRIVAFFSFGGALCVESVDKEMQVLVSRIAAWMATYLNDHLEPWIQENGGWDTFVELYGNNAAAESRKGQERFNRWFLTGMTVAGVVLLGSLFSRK
E coli Lon inh: inhibitors of E. coli Lon protease, primary screen, biochemical, fluorescence polarization | P0A9M0 | purified E. coli Lon protease | inhibition, % at 7.94 µM | 360,000 tested, 0.42% active; in the data active means inhibition above about 13%, passing the limit was not always enough;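 further: 0% = enzyme with probe and DMSO and 100% = no enzyme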
MCL1 BIM primary: inhibitors of MCL1 binding to BIM-BH3, primary screen, biochemical, fluorescence polarization; Induced myeloid leukemia cell differentiation protein Mcl-1 (Homo sapiens), Q07820; GST-MCL1 / FITC-Bim-BH3 fluorescence polarization; inhibition, % at 10.9 µM; 320,000 tested, 0.68% active;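 active means inhibition above the mean inhibition of all tested compounds plus 3 SD, set per campaign, cut at about 40% in these data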;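 further: 0% = DMSO wells and 100% = unlabeled Bim-BH3 peptide control; higher means more loss of mP so more displacement of Bim peptide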
Target sequence (Q07820 whole entry, looked up): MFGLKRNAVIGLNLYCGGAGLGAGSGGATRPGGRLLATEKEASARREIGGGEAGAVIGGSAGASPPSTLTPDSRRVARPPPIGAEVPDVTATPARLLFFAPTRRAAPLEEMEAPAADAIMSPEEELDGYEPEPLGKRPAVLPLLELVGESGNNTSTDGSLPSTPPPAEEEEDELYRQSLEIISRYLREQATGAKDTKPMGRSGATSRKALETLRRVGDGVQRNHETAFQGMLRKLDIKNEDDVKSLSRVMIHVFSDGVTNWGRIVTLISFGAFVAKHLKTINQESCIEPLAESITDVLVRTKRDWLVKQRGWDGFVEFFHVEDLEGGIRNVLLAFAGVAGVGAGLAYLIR
MEX-5 binding: MEX-5 zinc finger RNA-binding disruptors – biochemical, C. elegans, fluorescence polarization, MLPCN library, primary screen | Zinc finger protein mex-5 (Caenorhabditis elegans), Q9XUB2 | MEX-5/FITC-TCR2 RNA binding; hits give low values | activity score (negative = inhibition of binding), % at 10 µM | 300,000 tested, 0.38% active;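 active means inhibition past about -25% in most replicates, and total fluorescence under double the plate's negative control median, limit read from the data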;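 further: 0% = DMSO and -100% = 5 µM competing unlabeled TCR2 RNA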
GLD-1 RNA inh: GLD-1/TGE RNA complex disruptors, primary screen, biochemical, fluorescence polarization | inhibition, % at 5.96 µM | 320,000 tested, 0.44% active | Female germline-specific tumor suppressor gld-1 (Caenorhabditis elegans), Q17339 | purified GLD-1 + fluorescein TGE RNA;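 active means percent inhibition above a per-plate cutoff, the plate mean of test compounds plus 3 SD, cut at about 30% in these data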;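 further: 0% = DMSO wells with GLD-1 and probe and 100% = wells lacking GLD-1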
BCLXL inh confirm: Bcl-xL inhibitors blocking Bim BH3 binding, confirmation, counter-screen for MCL1 inhibitor project, biochemical, fluorescence polarization; GST-Bcl-xL / FITC-Bim BH3 peptide FP binding; shares compounds with MCL1 BIM primary; 1,700 tested, 54% active; inhibition, % at 10.9 µM;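 active means inhibition above a cutoff equal to the mean inhibition of all tested compounds plus 3 SD, cut at about 30% in these data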;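 further: 0% = DMSO wells and 100% = unlabeled Bim BH3 control peptide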
MCL1 BIM confirm: inhibitors of MCL1 binding to BIM-BH3, confirmation, biochemical, fluorescence polarization, triplicate; shares compounds with MCL1 BIM primary; GST-MCL1 / FITC-Bim-BH3 fluorescence polarization; inhibition, % at 10.9 µM; 1,700 tested, 61% active;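 active means inhibition above the average of all tested compounds plus 3 SD, cut at about 40% in these data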;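 further: 0% = DMSO wells and 100% = unlabeled Bim-BH3 control peptide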
* marks the source's active call; other numbers are inactive results; · = not tested or not shown; + = active, no number.

SMILES	BCLXL inh	E coli Lon inh	MCL1 BIM primary	MEX-5 binding	GLD-1 RNA inh	BCLXL inh confirm	MCL1 BIM confirm
O=C(c1cccc(Cl)c1)N1CCC2CC1c1cc(-c3ccccc3)ccc12 (stereo unspecified)	·	-3	·	·	·	·	·
COC(=O)\C(C(C)=O)=C(/C=C/C=C/C=C/N(C)C)N(C)C	28	2	50*	·	19	15	-3
Nc1c(Cl)ncnc1N/N=C/c1ccccn1	15	·	23	·	19	·	·
O=C1C2C(C(=O)N1/N=C/c1cc([N+](=O)[O-])c(O)cc1O)C1C=CC2C12CC2 (stereo unspecified)	13	4	48*	-9	-1	18	59*
Cc1ccc2c(c1)-c1ccccc1S(=O)(=O)N2	5	-2	4	-1	8	·	·
Cc1ccccc1S(=O)(=O)N(C)C[C@H]1OCc2cn(nn2)CCCC(=O)N([C@H](C)CO)C[C@@H]1C	·	2	·	·	·	·	·
CN1CCC(C)(C(=O)Nc2ccc3c(c2)OCCO3)C1 (stereo unspecified)	·	-3	·	·	·	·	·
O=C(OCc1cn([C@H]2CN(C(=O)c3cccs3)[C@@H](c3ccccc3)C[C@@H]2O)nn1)c1ccccc1	·	-5	·	·	·	·	·
CNc1cccccc1=S	54*	1	78*	-7	28	28	27
CCn1c(/C=C/c2cc[n+](C)cc2)nc2ccccc21	74*	11	75*	-3	20	65*	65*
COc1ccccc1NC(=O)COC(=O)c1cc2c(s1)CCC2	·	-3	·	·	·	·	·
O=C(NCCN1CCC(n2c(=O)[nH]c3ccccc32)CC1)c1ccc(C(F)(F)F)cc1C(F)(F)F	·	-6	·	·	·	·	·
CCOC(=O)C1CCN(C(=O)Nc2ccc3nc(-c4ccco4)c(-c4ccco4)nc3c2)CC1	101*	13	143*	-4	56*	68*	100*
CC1(C)CC(=O)C2=C(C1)Nc1ccccc1N=C2	91*	·	106*	-16	63*	29	27
CN1CCN(C2=C(Cl)C(=O)C(c3cnc(N4CCCCC4)s3)=C(Cl)C2=O)CC1	77*	8	93*	-71*	27	72*	92*
CC1(OC(=O)c2ccc(Cl)nc2)C(=O)C=C2C=C(C3CC3)OC=C2C1=O (stereo unspecified)	74*	·	87*	-50*	76*	83*	122*
NC1=NC(=O)/C(=C\c2ccco2)S1	55*	-9	84*	-17	12	44*	64*
CC(c1nccs1)N(C)c1nc2nonc2nc1N(C)C (stereo unspecified)	11	6	8	-5	12	·	·
CCOC(=O)c1c(NC(=O)CC2Sc3ccc(C(F)(F)F)cc3NC2=O)sc(C)c1C (stereo unspecified)	8	-15	9	-1	7	·	·
COc1ccc(CN2CC(C(N)=O)Oc3ccccc32)cc1F (stereo unspecified)	5	8	2	-1	5	·	·
COC(=O)c1cc(O)cc(OC)c1Oc1cc(C)cc(O)c1C(=O)O	21	3	73*	·	6	20	76*
CCn1c(SCC(=O)NCCOC)nc2sc(C)c(C)c2c1=O	·	·	·	-1	·	·	·
CC(=O)Nc1cccc(Nc2cnccn2)c1	·	-2	·	·	·	·	·
CCOC(=O)C1=C[C@@H](C(C)(C)C)N(S(=O)(=O)c2ccc([N+](=O)[O-])cc2)[C@H]1c1ccccc1	·	11	·	·	·	·	·
Oc1ccc(N=C/C=C/c2ccc(Br)cc2)cc1-c1nc2ccccc2s1	46*	·	48*	3	20	27	19
SMILES	BCLXL inh	E coli Lon inh	MCL1 BIM primary	MEX-5 binding	GLD-1 RNA inh	BCLXL inh confirm	MCL1 BIM confirm
COc1cc(OC)c(OC)cc1/C=C/c1cc(C(=O)O)c2ccccc2n1	5	-8	-1	-3	15	·	·
Cc1nc2ccccc2nc1N1CCCCC1	·	8	·	·	·	·	·
CC(C)(C)n1nnnc1C(c1cc2ccccc2o1)N1CCCCC1 (stereo unspecified)	·	0	·	·	·	·	·
COc1ccc(OC)c(NC(=O)COC(=O)c2cc3c(s2)CCC3)c1	6	-1	57*	1	8	11	43*
O=C1C(Cl)=C(NC(=O)c2ccccc2)C(=O)C(Cl)=C1NC(=O)c1ccccc1	36*	19	57*	-86*	22	54*	57*
Cc1cccc(NC(=O)CSc2nnc(-c3ccco3)c(-c3ccco3)n2)c1	·	8	·	·	·	·	·
Cc1ccc(-c2cc(C(=O)Nc3ccccn3)c3ccccc3n2)o1	29	3	47*	-1	9	32*	69*
CCN(C(=S)Nc1cccc2ccccc12)c1ccccc1	·	5	·	·	·	·	·
CC(=O)C(Sc1nc(NC(C)(C)C)nc(N(C)C)n1)C(C)=O	7	-8	193*	0	2	7	-1
NC1=CC(=O)c2cccc3cccc1c23	175*	·	+	-28*	118*	156*	188*
O=C(NCc1ccco1)c1ccc(-c2ccc3nccn3c2)cc1	·	-26	·	·	·	·	·
Cc1ccc(-c2cc(-c3ccc(F)cc3)c(C#N)c(N)n2)o1	23	-14	31	0	21	·	·
COc1ccccc1N(CC(=O)NC1CCCCC1)C(=O)c1csnn1	2	5	0	2	6	·	·
CCN(CC)c1ccc(/C=C/C(=O)c2ccc(Br)cc2)cc1	58*	-436	61*	-51*	76*	62*	63*
CCCOc1ccc(/C(CC)=N/NC(=O)C2(C)CC2(Br)Br)cc1 (stereo unspecified)	97*	5	112*	-2	112*	7	0
CC(C)(C)OC(=O)NCCCCC1=CC2=CC(=O)C(C)(OC(=O)c3cnc4ccccc4n3)C(=O)C2=CO1 (stereo unspecified)	59*	·	58*	-28*	89*	39*	52*
